Source: PubChem BioAssay AID624351 (Southern Research Specialized Biocontainment Screening …, 2012)
Out of some 2,400 compounds screened, about 1,400 (58%) were called active.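 How the source made its calls: active means inhibition of 30% or more at any tested dose; inconclusive means primary hits over the limit that were never retested; inactive means the rest.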 The set was probably picked from earlier hits. Some of the results follow.

Assay: ADP Hunter readout inhibition without MgcRacGAP – biochemical, coupled enzyme counter-screen, artefact control for MgcRacGAP inhibitor project, dose response (AID 624351);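 further: signal is the ADP detection kit reading of free GDP without any GAP enzyme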;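 on inhibition: 0% = median positive control wells and 100% = median negative control wells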
Conditions: fluorescence, no MgcRacGAP; series mostly up to 80 µM; inhibition: at the top concentration

Row | Compound | IC50 | inhibition
1 | O=C(C1=C(O)C(=O)N(c2nc3ccc(Cl)cc3s2)C1c1ccco1)c1ccco1 (configuration not stated) | – | 4.28% (inactive)
2 | c1coc(CSSCc2ccco2)c1 | – | 0.48% (inactive)
3 | O=C(COC(=O)c1ccccc1)Nc1ncc([N+](=O)[O-])s1 | – | 5.57% (inactive)
4 | O=C1/C(=C/c2ccccc2[N+](=O)[O-])COc2ccccc21 | – | 3.33% (inactive)
5 | CC1(C)Nc2cccc3cccc(c23)N1 | 31.9 µM (active) | –
6 | Cc1ccc(-c2cnc(NCc3cc4c(cc3[N+](=O)[O-])OCO4)n2C)cc1C | – | 26.1% (inactive)
7 | COc1ccc2c(/C=N/Nc3ccc(C(=O)O)cc3)c[nH]c2c1 | 58.5 µM (active) | –
8 | CN(c1ccccc1)c1ccc(/C=C/[N+](=O)[O-])cc1 | – | 6.03% (inactive)
9 | O=C(/C=C\c1ccco1)c1ccc(NC(=O)c2ccco2)cc1 | – | -1.43% (inactive)
10 | COc1cc(/C=N/Nc2nc3ccccc3[nH]2)ccc1O | 17.9 µM (active) | –
11 | COc1ccc(Cn2nnnc2C(c2cccnc2)N2CCN(c3ccc(O)cc3)CC2)cc1 (configuration not stated) | 50.3 µM (active) | –
12 | CC1CN(CCOCCOc2ccccc2-c2ccccc2)CC(C)O1 (configuration not stated) | – | 22% (inactive)
13 | CCOC(=O)C1=C(COC(=O)/C=C/c2ccc(O)c(OC)c2)NC(=O)NC1C (configuration not stated) | 53.1 µM (active) | –
14 | CCCCOc1ccc(NC(=O)CN2CCN(CC)CC2)cc1 | – | 29.1% (inactive)
15 | Cc1ccc2nc(N(CCCN(C)C)C(=O)c3ccc4ncsc4c3)sc2c1 | – | 4.64% (inactive)
16 | CCOc1ccccc1NC(=O)C(NCC1(N2CCCCC2)CCCCC1)c1ccccc1 (configuration not stated) | – | 17% (inactive)

Row | Compound | IC50 | inhibition
17 | CCn1c2ccccc2c2cc(NC(=O)CNC)ccc21 | – | 22.4% (inactive)
18 | CCOc1cc(/C=C2\CN(CC)C/C(=C\c3ccc(O)c(OCC)c3)C2=O)ccc1O | 61.9 µM (active) | –
19 | C[n+]1c(-c2ccccc2)cc2c(=Cc3ccc([N+](=O)[O-])cc3)c3ccccc3n21 | – | 5.28% (inactive)
20 | CCN(Cc1ccccc1)C(c1ccc(C)cc1)c1nnnn1C(C)(C)CC (configuration not stated) | – | 1.68% (inactive)
21 | CCOc1cc(CNc2ccc(N3CCOCC3)cc2)cc(Br)c1OCC | 16.9 µM (active) | –
22 | Nc1ccc(-c2nc3ccc(N)cc3o2)cc1 | 44.4 µM (active) | –
23 | OCCN(CCO)c1ccc2ccccc2c1 | 65 µM (active) | –
24 | COc1cc(/C=N/N=C2/SCC(=O)N2c2ccc(O)cc2)ccc1O | 48.1 µM (active) | –
25 | Oc1ccc(-c2csc(Nc3ccccn3)n2)c(O)c1 | 63.3 µM (active) | –
26 | CCN(CC)CCOC(=O)c1ccc(N/C=C(/C#N)c2nc(-c3ccc4c(c3)OCO4)cs2)cc1 | – | 5.24% (inactive)
27 | COc1cc2c[n+](C)c3c4ccccc4ccc3c2cc1OC | – | 13% (inactive)
28 | Cn1c(=O)[nH]c(=O)c2c1[nH]c(=S)n2CCCc1ccccc1 | 15.2 µM (active) | –
29 | COc1cc(/C=N/Nc2nc3ccccc3s2)ccc1O | 67.7 µM (active) | –
30 | COc1ccc(NC(C)c2cc(Cl)ccc2O)cc1 (configuration not stated) | 61.5 µM (active) | –
31 | COc1ccc(NC2CCCN(C(=O)C3(C)CCCCC3)C2)cc1 (configuration not stated) | 67.2 µM (active) | –
32 | COc1ccc(N2CCC(CNC(=O)Nc3ccc(C)c(C)c3)C2)cc1 (configuration not stated) | – | 10.1% (inactive)
